Reference: PubChem BioAssay AID1159577 (Broad Institute, 2015)
Among all 1,300 compounds or so, about 240 (18%) were called active. Roughly 8% stayed inconclusive and do not appear here. These entries were drawn from the full list. Results with a measured potency or affinity are listed apart. A number with no mark means an inactive call. No rule for the calls is given here.

Assay: toxicity to human hepatoma HepG2 cells – cell-based, cherry-picked samples, cytotoxicity control, dose response (AID 1159577);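 also: 0% = neutral control wells and -100% = positive control wells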
Conditions: HepG2 cytotoxicity counterscreen, plate reader; series mostly up to 19.5 µM; activity change, negative = cytotoxicity: at the top concentration

SMILES	activity change, negative = cytotoxicity
COc1ccccc1-c1cccc(-c2nc(C(=O)Nc3nccs3)cc3c2[C@H](CCO)N(C(=O)CC2CC2)C3)c1	30.2%
CO[C@H]1CN(C)C(=O)c2cc(NS(=O)(=O)c3ccccc3C)ccc2OC[C@H](C)N(C)C[C@H]1C	-7.94%
CC(C)(O)C#Cc1ccc([C@H]2[C@H](CO)N3CCCCN(C(=O)c4ccc(F)cc4)C[C@@H]23)cc1	21.6%
COc1ccc2c3c(n(C)c2c1)[C@H](CO)N(CC1CC1)CC31CN(C(=O)c2ccc3c(c2)OCO3)C1	1.85%
CO[C@@H]1CN(C)C(=O)c2ccc(NC(=O)C3CCC3)cc2OC[C@@H](C)N(CC2CCCCC2)C[C@H]1C	-6.63%
CO[C@@H]1CN(C)C(=O)c2cc(NC(=O)c3ccccc3F)ccc2OC[C@H](C)N(C(=O)c2ccccc2F)C[C@@H]1C	14.7%
C[C@H](CO)N1C[C@H](C)[C@@H](CN(C)C(=O)Nc2cccc3ccccc23)Oc2ccc(NC(=O)Cc3cn(C)c4ccccc34)cc2C1=O	-4.27%
C[C@H](CO)N1C[C@H](C)[C@@H](CN(C)S(=O)(=O)c2ccc(C(F)(F)F)cc2)OCc2ccccc2-c2c(n(C)c3ccccc23)C1=O	0.059% [at 21 µM]
N#C[C@@H]1[C@H](c2ccccc2-c2cccc(F)c2)[C@@H](CO)N1C(=O)C1CCCC1	17.6%
CC(C)(C)[S@@](=O)N1Cc2cc(C(=O)N[C@@H]3CCN(Cc4ccccc4)C3)nc(-c3cccc(-c4cccnc4)c3)c2[C@H]1CCO	22.2%
COCc1cn([C@@H]2C[C@@H]3O[C@H](CO)CC[C@@H]3O[C@@H]2CCc2ccc(-c3ccc(OC)cc3)cc2)nn1	-7.81%
CCCNC(=O)Nc1ccc2c(c1)C(=O)N(C)C[C@@H](OC)[C@H](C)CN(C(=O)C1CCOCC1)[C@@H](C)CO2	14.2%
COc1ccc(NC(=O)N(C)C[C@@H]2Oc3cc(-c4ccc(C)cc4)ccc3S(=O)(=O)N([C@H](C)CO)C[C@@H]2C)cc1	-9.12%
C[C@H]1CN([C@@H](C)CO)S(=O)(=O)c2ccc(C#Cc3ccccc3)cc2O[C@@H]1CN(C)S(=O)(=O)c1cn(C)cn1	-20.3%
COc1cccc(CN2CCCCN3[C@H](CO)[C@@H](c4ccc(C#Cc5cccnc5)cc4)[C@@H]3C2)c1	-16.5%
O=C(Nc1ccccc1)N1CCCCN2[C@H](CO)[C@H](c3ccc(C#Cc4cccnc4)cc3)[C@@H]2C1	-11.5%
COc1ccc(NC(=O)N2CCCCN3[C@H](CO)[C@H](c4ccc(C#Cc5ccccn5)cc4)[C@@H]3C2)cc1	-5.37%

SMILES	activity change, negative = cytotoxicity
C[C@@H]1CN([C@H](C)CO)C(=O)c2c(c3ccccc3n2C)-c2ccccc2CO[C@@H]1CN(C)C(=O)[C@H](C)c1ccccc1	-3.8%
C[C@@H]1CN([C@H](C)CO)C(=O)c2ccccc2-c2ccccc2CO[C@H]1CN(C)C(=O)Nc1cccc(Cl)c1Cl	-0.614% [at 21 µM]
C[C@H](CO)N1C[C@H](C)[C@H](CN(C)Cc2ccc(Oc3ccccc3)cc2)Oc2c(NC(=O)c3nc4ccccc4s3)cccc2C1=O	11.9%
C[C@H](CO)N1C[C@H](C)[C@H](CN(C)S(=O)(=O)c2cccs2)Oc2ccc(NC(=O)Cc3cn(C)c4ccccc34)cc2C1=O	-0.395%
COc1ccc(C#Cc2ccc3c(c2)O[C@H](CN(C)S(=O)(=O)c2ccccc2F)[C@@H](C)CN([C@H](C)CO)S3(=O)=O)cc1	0.364%
CC(C)(C)[S@@](=O)N1Cc2cc(C(=O)NCCN3CCCC3)nc(-c3cccc(-c4ccc(C#N)cc4)c3)c2[C@H]1CCO	-19.4% [at 21 µM]
COCC(=O)Nc1ccc2c(c1)C(=O)N(C)C[C@H](OC)[C@H](C)CN(Cc1cc(F)ccc1F)[C@@H](C)CO2	15.5%
COc1ccccc1CNC(=O)C[C@H]1C[C@H]2c3cc(NC(=O)Cc4ccncc4)ccc3O[C@H]2[C@H](CO)O1	-27.4%
C[C@@H]1CN([C@@H](C)CO)C(=O)c2c(c3ccccc3n2C)-c2ccccc2CO[C@H]1CN(C)C(=O)Nc1ccccc1C(F)(F)F	-28.3% [at 21 µM]
C[C@H]1CN([C@@H](C)CO)C(=O)c2c(c3ccccc3n2C)-c2ccccc2CO[C@@H]1CN(C)C(=O)Cc1ccccc1	8.45% [at 21 µM]
C[C@H]1CN([C@@H](C)CO)C(=O)c2c(c3ccccc3n2C)-c2ccccc2CO[C@@H]1CN(C)Cc1ccc(-c2ccccc2)cc1	-16.6%
C[C@H](CO)N1C[C@H](C)[C@H](CN(C)S(=O)(=O)c2ccc(C(F)(F)F)cc2)OCc2ccccc2-c2c(n(C)c3ccccc23)C1=O	-5.43%
C[C@H](CO)N1C[C@H](C)[C@@H](CN(C)Cc2ccc(-c3ccccc3)cc2)OCc2ccccc2-c2c(n(C)c3ccccc23)C1=O	-24%
C[C@H]1CN([C@@H](C)CO)C(=O)c2c(c3ccccc3n2C)-c2ccccc2CO[C@@H]1CN(C)C(=O)Nc1cccc(C(F)(F)F)c1	2.5% [at 21 µM]
COc1ccc(S(=O)(=O)N2CCC3(CC2)CN(Cc2ccncc2)[C@@H](CO)c2[nH]c4cc(OC)ccc4c23)cc1	-20.5%
COc1ccccc1NC(=O)Nc1ccc2c(c1)OC[C@@H](C)N(Cc1ccccc1Cl)C[C@@H](C)[C@H](OC)CN(C)C2=O	-3.52%
